{"source": "paper PMC12864922", "about": "“TDP-43 directly inhibits mRNA accumulation in neurites through modulation of mRNA stability”", "binders": {"B1": {"name": "ENSMUSG00000058297.560|Spock2|93:97;225:231 (ssRNA)", "RNA": "GGGAGUUCUACAGUCCGACGAUCGCUUCGAUAUCCGCAUGCUAACCUGGGGGUGCAAAAGGAGAUUCAAGACAUCCGUACCAAGUCAGGCAGAGCUACCCGCUUCUCAGCCCGUGUCCCACUUAAAACCGUCCGAACACAAAUCACUGAGCUUAGAGUUAAACAUUGUGGUCAAGUGCUUGGGUUCCGUCUGUAGAUUUAAGUGCUGACGUUGUAUCUCUCAGUAAUUUUAGAUGUCUUUUAAAAAAUCUGAACAAGUGUUAGACCCCACACACCGUUGGUGGGCACUCAAGCAUCCCGUGGGCUCUUGCGGUCGCACUAGUGUGGAAUUCUCGGGUGUCAAGG"}, "B2": {"name": "ENSMUSG00000042529.275|Kcnj12 (ssRNA)", "RNA": "GGGAGUUCUACAGUCCGACGAUCGCUUCGAUAUCCGCAUGCUAUUACCUGCCACUCACCUCUCUAUCUAGUUGUCGAGUCUAGGGAAGGGCAGAGGGUGGGUCCUGGCCACUGGGUGCCACUGUGGGAGCCGGGGCACCUGUCAUUCUUUCUGAGUAGGUGGGCCUGUAUCCAGAGCAGGGUCUAGGGGCUCCUGCUCCCGGCUCAUCUCAGUGGCCUGAAGCAUUCAAAACUCUAGCCAGCCCCAUCCUCCUCCCUGCCAGAAUGGUCCAGUCCCUGGGCCCUGCUGGAGAGCAGCUCAAACCUCUUGCGGUCGCACUAGUGUGGAAUUCUCGGGUGUCAAGG"}, "B3": {"name": "ENSMUSG00000042529.296|Kcnj12 (ssRNA)", "RNA": "GGGAGUUCUACAGUCCGACGAUCGCUUCGAUAUCCGCAUGCUAUCCAGAGCAGGGUCUAGGGGCUCCUGCUCCCGGCUCAUCUCAGUGGCCUGAAGCAUUCAAAACUCUAGCCAGCCCCAUCCUCCUCCCUGCCAGAAUGGUCCAGUCCCUGGGCCCUGCUGGAGAGCAGCUCAAACUGCCUUUCAUCUCUGCCAAAGGCAGGCAGAUGCUGUAUUUUCAAAUUCUCCUGCCCUCUUUUCCCCUUUUUCCCUGUAUUUAUUUAUUGCUUGUGCUAAAGACCAAACUAGCCGCCCCCUUUAGUGCUCUUGCGGUCGCACUAGUGUGGAAUUCUCGGGUGUCAAGG"}, "B4": {"name": "ENSMUSG00000090935.16|Synj2bp (ssRNA)", "RNA": "GGGAGUUCUACAGUCCGACGAUCGCUUCGAUAUCCGCAUGCUAAUAUGAACGGACGGGUGGAUUAUUUAGUCACGGAGGAAGAGAUCAACCUGACGAGAGGACCUUCGGGUAAAUGGCCAAGAUCUGAAGAACCUGCUGCACCAAGAUGCUGUAGACCUCUUCCGUAAUGCGGGAUGUGCUGUGUCCCUGAGAGUACAGCACAGGUUACCAGUGCAGAAUGGACCUAUAGUACAUCGAGGUGAAGGAGAGCCAAGUGGAGUUCCUGUAGCUAUGGUGCUGCUACCAGUGUUUGCCCUCACCAUCUCUUGCGGUCGCACUAGUGUGGAAUUCUCGGGUGUCAAGG"}, "B5": {"name": "ENSMUSG00000061578.1096|Ksr2 (ssRNA)", "RNA": "GGGAGUUCUACAGUCCGACGAUCGCUUCGAUAUCCGCAUGCUAAGAAGGCUGGGGGAGCUUUCAGGGGUGUGGCCAGUUAUGUACAGAUGUGAAGCUGAGGUCUGAAGGAAAUGGAGGAAGUAGGAAGAUCAGACUGGUUGAAUUAGAAGUCUGUCACUCUAGGUGCUAAGUGACCUUGGACCCAGUCAGUUCUUGGAUUUCUGUUGUAGCCCAGGCUAGCCUCGAACCCUUGAUCCUCCUGUUCCUGGUAGAGAAACAGCCACUAAAUGGUGGGAUAGAAUGUGACUGCUCUAUCCCCGAUCCUCUUGCGGUCGCACUAGUGUGGAAUUCUCGGGUGUCAAGG"}, "B6": {"name": "ENSMUSG00000029636.193|Wasf3 (ssRNA)", "RNA": "GGGAGUUCUACAGUCCGACGAUCGCUUCGAUAUCCGCAUGCUAAGCCAGUUGCCCGGGCAGAGACCUGACUUCCCCUCUCCUGCCCUGAUCCUUUUUACCAAAUGGCGAUUCCAUAGUCCUGGCUGAGGCAGGGGCUCAAAGUCCAGUGUCUGCUUUGCAAUUCUGGAAGGACAGCUGCUUAUUUAAAUAAGUCUGUGAUAUCCGCAGGCUUGGGUUACAGGGAGGACCUUGCAGAGGGACCAGGACACUGCCUUCCCUUAGGUGCAUUAUUUACGUGGCCUGCAGCUCUUAAUAUCUCUCACCUCUUGCGGUCGCACUAGUGUGGAAUUCUCGGGUGUCAAGG"}, "B7": {"name": "ENSMUSG00000058297.30|Spock2|71:75;79:92;101:112;126:132;141:150;156:181 (ssRNA)", "RNA": "GGGAGUUCUACAGUCCGACGAUCGCUUCGAUAUCCGCAUGCUACAGGCAACUUAGCAAAUGGAUCCGGAAGUCAGUGCGGAGGACCCUGGCUCCAGUGGGGGAGGACUGGGGACACACGCUACACACAUACACACAUAUGAGAACACACACAUACAUGUGAGAUGUGACACACACAUGUGAGAACACACAUACUGAGAACACACACACACACACACACACACACAUGUGAGUCACCCAAAGGUCCCUAUGUUAUUGAUUUUCAAAUGCACACUUUCACACACAAGGAUACACUAACAGACCAACUCUUGCGGUCGCACUAGUGUGGAAUUCUCGGGUGUCAAGG"}, "B8": {"name": "ENSMUSG00000058297.31|Spock2|65:69;73:86;95:106;120:126;135:144;150:175 (ssRNA)", "RNA": "GGGAGUUCUACAGUCCGACGAUCGCUUCGAUAUCCGCAUGCUAACUUAGCAAAUGGAUCCGGAAGUCAGUGCGGAGGACCCUGGCUCCAGUGGGGGAGGACUGGGGACACACGCUACACACAUACACACAUAUGAGAACACACACAUACAUGUGAGAUGUGACACACACAUGUGAGAACACACAUACUGAGAACACACACACACACACACACACACACAUGUGAGUCACCCAAAGGUCCCUAUGUUAUUGAUUUUCAAAUGCACACUUUCACACACAAGGAUACACUAACAGACCAAAAUCAACUCUUGCGGUCGCACUAGUGUGGAAUUCUCGGGUGUCAAGG"}, "B9": {"name": "ENSMUSG00000058297.30|Spock2 (ssRNA)", "RNA": "GGGAGUUCUACAGUCCGACGAUCGCUUCGAUAUCCGCAUGCUACAGGCAACUUAGCAAAUGGAUCCGGAAGUCAGUGCGGAGGACCCUGGCUCCAGUGGGGGAGGACUGGGGAGUGUGGCUUGUGUGUAUGUGUGAUAUGAGAUGUGUGUGUAUGAUGUGAGAUGUGAGUGUGUGAUGUGAGAUGUGUGUAUGUGAGAUGUGUGUGUGUGUGUGUGUGUGUGUGAUGUGAGUCACCCAAAGGUCCCUAUGUUAUUGAUUUUCAAAUGCACACUUUCACACACAAGGAUACACUAACAGACCAACUCUUGCGGUCGCACUAGUGUGGAAUUCUCGGGUGUCAAGG"}}, "note": "Whole data set: some 9,900 sequences, median “r (bound/input frequency ratio)” near 0.7, cut for the highest 2% near 6.5. Many of the other results were omitted from the sample, so the highest values are more common in it than they were."}
{"target": "TDP-43 (Homo sapiens, UniProt Q13148 1-414)", "sequence (Q13148 whole entry)": "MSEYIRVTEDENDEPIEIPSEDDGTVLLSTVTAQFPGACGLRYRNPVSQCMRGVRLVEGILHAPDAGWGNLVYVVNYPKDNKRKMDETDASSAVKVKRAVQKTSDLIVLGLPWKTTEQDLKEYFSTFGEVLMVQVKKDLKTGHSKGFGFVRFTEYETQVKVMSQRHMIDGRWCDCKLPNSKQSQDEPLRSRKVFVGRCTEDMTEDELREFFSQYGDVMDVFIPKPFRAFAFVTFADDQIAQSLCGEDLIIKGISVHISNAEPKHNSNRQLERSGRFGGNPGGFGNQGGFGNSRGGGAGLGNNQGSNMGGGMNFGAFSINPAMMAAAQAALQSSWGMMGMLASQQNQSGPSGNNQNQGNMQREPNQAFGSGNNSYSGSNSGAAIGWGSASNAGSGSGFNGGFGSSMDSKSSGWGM", "assay": "RNA Bind-n-Seq with designed 260-mer pool; 25 mM Tris-HCl, 150 mM KCl, 3 mM MgCl2, BSA (printed 500 mg/mL), 20 units/mL SUPERase IN; pH not stated; 500 nM RNA pool, 1 h, 4 C; TDP-43 5, 50, 500 nM; high values mean tight binding", "settings": "protein: recombinant; tags: SBP (GST cleaved off with PreScission; pGEX-GST-SBP)", "procedure,_shortened": "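An in vitro-transcribed pool of 260-nt 3′ UTR oligos (500 nM) was incubated for 1 h at 4 °C with recombinant SBP-tagged TDP-43 at 5, 50 or 500 nM held on streptavidin beads. The buffer contained 25 mM Tris-HCl, 150 mM KCl, 3 mM MgCl2, BSA and SUPERase IN. Biotin-eluted bound RNA was sequenced, and binding, R, is each oligo's normalized read abundance in the bound sample over that in input.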"}
{"binder": "B1", "binding signal": "0.189 R (bound/input frequency ratio)"}
{"binder": "B2", "binding signal": "0.367 R (bound/input frequency ratio)"}
{"binder": "B3", "binding signal": "1.65 R (bound/input frequency ratio)"}
{"binder": "B4", "binding signal": "0.983 R (bound/input frequency ratio)"}
{"binder": "B5", "binding signal": "2.29 R (bound/input frequency ratio)"}
{"binder": "B6", "binding signal": "0.437 R (bound/input frequency ratio)"}
{"binder": "B7", "binding signal": "2.07 R (bound/input frequency ratio)"}
{"binder": "B8", "binding signal": "3.59 R (bound/input frequency ratio)"}
{"binder": "B9", "binding signal": "8.87 R (bound/input frequency ratio)"}
